TMEM16A act: TMEM16A chloride channel activators or potentiators, primary screen, cell-based, HTS; Anoctamin-1 (Mus musculus), Q8BHY3; HEK293 TMEM16A/YFP-H148Q/I152L, iodide quench fluorescence; hits give low values; B-score at 10 µM; 340,000 tested, 0.3% active; AID 623877, 2012;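 active means fluorescence-ratio B-score plate-corrected deviation score at least 3 library SD below zero, with starting fluorescence score within 5 deviations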;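 further: channel opened by trigger with iodide after compound preincubation; score built on the fluorescence ratio of max minus min over baseline; more negative score means more quench and so TMEM16A activation or potentiation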
CHT inh: inhibitors of human choline transporter CHT. High affinity choline transporter 1 (Homo sapiens), Q9GZV3. CHT-expressing cells, membrane potential dye, choline response; hits give low values. B-score at 10 µM. 310,000 tested, 0.86% active;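 active means B-score over 3 SD under the library average, and starting fluorescence ratio not unusually high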;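 further: choline stimulus applied at its EC90 after an EC20 pre-addition; B-score computed on integrated fluorescence ratio after choline addition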
Target sequence (Q9GZV3 whole entry, looked up): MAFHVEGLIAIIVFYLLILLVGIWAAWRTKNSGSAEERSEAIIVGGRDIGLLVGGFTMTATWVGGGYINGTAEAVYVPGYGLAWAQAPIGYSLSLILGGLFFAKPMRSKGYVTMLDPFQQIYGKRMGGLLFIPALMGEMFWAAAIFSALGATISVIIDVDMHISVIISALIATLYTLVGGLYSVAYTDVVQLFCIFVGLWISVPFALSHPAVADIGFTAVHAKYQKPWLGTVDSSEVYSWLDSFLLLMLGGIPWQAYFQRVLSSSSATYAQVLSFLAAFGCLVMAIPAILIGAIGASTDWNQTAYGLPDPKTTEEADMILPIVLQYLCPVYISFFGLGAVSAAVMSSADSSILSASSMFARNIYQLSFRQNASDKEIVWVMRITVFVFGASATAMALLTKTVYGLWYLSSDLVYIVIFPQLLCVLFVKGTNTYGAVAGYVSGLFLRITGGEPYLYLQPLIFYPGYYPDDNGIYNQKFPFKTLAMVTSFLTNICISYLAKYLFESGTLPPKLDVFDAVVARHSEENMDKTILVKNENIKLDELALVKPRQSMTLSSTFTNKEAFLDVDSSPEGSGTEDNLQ
CHT allo act: CHT positive allosteric modulators, primary screen, cell-based, membrane potential dye, choline EC20. CHT-expressing cells; hits give high values; LV-AA mutant CHT in HEK293 cells. B-score at 10 µM. 310,000 tested, 0.49% active. AID 488977, 2010;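 active means initial fluorescence not abnormally high and integrated response B-score, plate-corrected, over 3 SD above library mean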
TMEM16A inh: TMEM16A chloride channel inhibitors, primary screen, cell-based, HTS; HEK293 TMEM16A/YFP iodide influx fluorescence, ionomycin; normalized B-score (activity score, 25-100; higher = stronger inhibition) at 10 µM; 310,000 tested, 1.2% active;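 active means ratio plate-corrected score three or more library SD toward inhibition, starting fluorescence score within five deviations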;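 further: score derived from kinetic fluorescence span divided by baseline fluorescence per well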
CHT block conf: CHT inhibitors, confirmation, cell-based, membrane potential dye, duplicate. 2,400 tested, 70% active. CHT activity remaining % of control (hits give low values), % at 10 µM. AID 493221, 2011. shares compounds with CHT inh. CHT-expressing cells, choline membrane potential dye; LV-to-AA substituted CHT, HEK293 cells;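 active means choline transporter activity left, mean of duplicates at 10 µM, below buffer-only control mean minus 3 SD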;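 further: depolarization triggered by choline at its EC90 following an EC20 pre-addition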
HEK293 CHT ctr: membrane potential effects in parental HEK293, counter-screen for CHT inhibitor project, cell-based, membrane potential dye | shares compounds with CHT inh | choline response; active = decrease or increase beyond buffer ±3SD | membrane potential ratio readout (active if shifted either direction beyond buffer ±3SD; no single direction) at 10 µM | 2,400 tested, 4% active | AID 493222, 2011;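 further: parental cells lack the transporter so any hit is non-specific; ratio is peak minus trough fluorescence over baseline after EC90 choline challenge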
Of the large screens only hits and unclear results are named; the others gave an inactive call (follow-up assays come after a bar, where shown). Shown are actives, neighbours in structure and some others; about 2.3% of the full set was active somewhere.

COc1ccc(OCCSc2nnnn2C2CCCCC2)cc1	CHT inh -11.5 | CHT block conf inactive | HEK293 CHT ctr inactive
O=C(Nc1ccc(S(=O)(=O)Nc2ccccn2)cc1)c1ccc(Cl)cc1Cl	CHT inh -12.2 | CHT block conf -0.5% | HEK293 CHT ctr inactive
COc1cc(OC)cc(-c2c(-c3cccs3)c3cc(-c4cnc(OC)nc4)ccc3n2C)c1	none (no result: CHT inh, CHT allo act, TMEM16A inh)
CC1CCCN(CCCNC(=O)C2CC(=O)N(CCc3ccccc3)C2)C1 (configuration not stated)	none
CN(CC(=O)Nc1ccc(F)c(F)c1F)C(=O)Cc1ccc(S(=O)(=O)N2CCOCC2)s1	none (no result: CHT inh, CHT allo act, TMEM16A inh)
Cc1ccc(Oc2ccc(S(=O)(=O)NCC(C)(C)N3CCOCC3)cc2)cc1	CHT inh -6.4 | CHT block conf 40% | HEK293 CHT ctr inactive
COc1ccc(-c2cc(C(=O)Nc3ccc(C(N)=O)cc3)c3ccccc3n2)cc1	none
O=C(Nc1ccc(Cl)cn1)C1CCCN(c2ncnc3c2nc2n3CCCCC2)C1 (configuration not stated)	CHT inh -6 | CHT block conf 31.8% | HEK293 CHT ctr inactive
CCn1c(=O)cc(SCC(=O)Nc2ccc(OC)c(OC)c2)c2ccccc21	CHT inh -6 | CHT block conf inactive | HEK293 CHT ctr inactive
NC[C@H](Cc1ccccc1)NCCCCC1CCCCC1	none (no result: CHT inh, CHT allo act, TMEM16A inh)
Fc1ccc(NC(=S)Nc2ccc(F)c(Cl)c2)cc1Cl	TMEM16A act -10.3, CHT inh -6.09, TMEM16A inh 100 | CHT block conf 36.5% | HEK293 CHT ctr inactive
O=C(NC1CCCCC1)C(c1ccc2ncccc2c1)N(Cc1ccc(F)cc1)C(=O)c1ccc2c(c1)OCCO2 (configuration not stated)	CHT inh -7.5 | CHT block conf 65% | HEK293 CHT ctr inactive
Cc1cccn2c(=O)c(C=O)c(N3CCCCCC3)nc12	CHT inh -6.4 | CHT block conf inactive | HEK293 CHT ctr inactive
COc1cc(C=O)ccc1OCCOCCOc1ccccc1Cl	CHT inh -5.56 | CHT block conf 63.4% | HEK293 CHT ctr inactive
C/C(=N\NS(=O)(=O)c1ccc(C)c([N+](=O)[O-])c1)c1cc2ccccc2o1	none
CCOC(=O)c1sc(=S)n(CC)c1NC(=O)C1CC1	CHT inh -6.15 | CHT block conf 71.0% | HEK293 CHT ctr inactive
C=CCNC(=S)N1CCN(c2ncc3c(=O)c(C(=O)O)cn(CC)c3n2)CC1	none
O=[N+]([O-])c1c(Nc2ccccc2O)ccc2nonc12	none
CCN(CC)c1ccc(/C=N/NC(=O)c2ccco2)c(O)c1	CHT inh -5.2 | CHT block conf inactive | HEK293 CHT ctr inactive
O=C(NCc1ccccc1)c1cccc(COc2ccc3c(c2)CCC3)c1	none
COc1cc(C(CCN2CCCCC2)c2c(OC)cc(OC)c3c(-c4ccccc4)cc(=O)oc23)cc(OC)c1OC (configuration not stated)	CHT inh -8.05 | CHT block conf 44.2% | HEK293 CHT ctr inactive
CCCc1nnc(NC(=O)c2nc(S(=O)(=O)Cc3ccc(C)cc3)ncc2Cl)s1	CHT inh -7.4 | CHT block conf 7.6% | HEK293 CHT ctr inactive
COCCn1nnnc1C(c1ccc(OC)cc1OC)N1CCN(c2ccccc2)CC1 (configuration not stated)	none
CCN(CC(=O)Nc1ccc2c(c1)OCCO2)C(=O)c1ccc(S(=O)(=O)N(C)C)cc1	none
C=CCc1ccc(OCC(O)CN2CCC(Cc3ccccc3)CC2)c(OC)c1 (configuration not stated)	CHT inh -7.2 | CHT block conf 31% | HEK293 CHT ctr inactive
COc1ccc(N2CC(C(=O)N[C@H](C(=O)NC3CCCCC3)C(C)C)CC2=O)cc1 (some centres not stated)	none
CN(c1ccc(C(=O)Nc2cccnc2)cc1)S(=O)(=O)c1ccc(Cl)cc1	none
CS(=O)(=O)c1ccc(Cl)c(NC(=O)COC(=O)CCN2C(=O)C3CC=CCC3C2=O)c1 (configuration not stated)	none (no result: CHT inh, CHT allo act, TMEM16A inh)
Cn1c(-c2ccc3c(c2)OCO3)cnc1NCc1ccc(Cl)cc1	none
O=S(=O)(Nc1nc2ccccc2nc1NCc1ccco1)c1ccc(F)cc1	CHT inh -6.15 | CHT block conf inactive | HEK293 CHT ctr inactive
CCC(CC)Nc1ccc(C(CC(N)=O)NC(=O)c2ccccc2)cc1[N+](=O)[O-] (configuration not stated)	CHT inh -5.07 | CHT block conf 41.2% | HEK293 CHT ctr inactive
COc1cccc(/C=N/Nc2cc(Cl)nc(C)n2)c1O	CHT inh -6.39 | CHT block conf inactive | HEK293 CHT ctr inactive
COc1ccc(NC(=O)CCOc2ccc(C)cc2)cc1S(=O)(=O)N1CCCCC1	none (no result: CHT inh, CHT allo act, TMEM16A inh)
Fc1cccc(-c2cc3nc4c(c(N5CCC6(CC5)OCCO6)n3n2)CCCC4)c1	CHT inh -7.79 | CHT block conf inactive | HEK293 CHT ctr inactive
C=CCNc1nc(SCC=C)nc2ccsc12	CHT inh -8.45 | CHT block conf 24.9% | HEK293 CHT ctr inactive
O=C1C(Cl)=C(NS(=O)(=O)c2ccc([N+](=O)[O-])cc2)C(=O)c2ccccc21	CHT inh -5.77 | CHT block conf 48.9% | HEK293 CHT ctr 2.31
O=[N+]([O-])c1cc(Br)c(Nc2ccccc2)c([N+](=O)[O-])c1	none
COc1ccccc1CNC(=O)CN1C(=O)NC2(CCOc3ccccc32)C1=O (configuration not stated)	none (no result: CHT inh, CHT allo act, TMEM16A inh)
CCOC(=O)C1CCN(C(=O)Cn2nc(C)n3cccc3c2=O)CC1	none
COc1ccc(C2(C)NC(=O)N(CC(=O)c3cc(C)n(C4CC4)c3C)C2=O)cc1OC (configuration not stated)	none (no result: CHT inh, CHT allo act, TMEM16A inh)
O=C(NS(=O)(=O)N1CCCC1)C1=C(N2CCCC2)COC1=O	none (no result: CHT inh, CHT allo act, TMEM16A inh)
Cn1c(C(=O)Nc2ccc(Cl)cc2)cc2cc(Cl)ccc21	none
CCCN(C(=O)Cc1coc2cc(OC)ccc12)C1CCS(=O)(=O)C1 (configuration not stated)	none (no result: CHT inh, CHT allo act, TMEM16A inh)
CCN(CC)c1ccc(/C=C2\SC(N)=NC2=O)cc1	none
COc1ccccc1N1CCN(C(=O)c2ccc(-c3nc4ccccc4s3)o2)CC1	none (no result: CHT inh, CHT allo act, TMEM16A inh)
O=C(O)CSc1ncnc2sc(-c3ccccc3)cc12	none
CCOC(=O)c1ccc(NC(=O)c2cc(S(=O)(=O)N3CCOCC3)cn2C)cc1	none
COc1ccc(C2(O)CCN(C(=O)NC3CCCCC3)CC2)cc1	CHT inh -7.8 | CHT block conf 36% | HEK293 CHT ctr inactive
CCc1ccccc1-n1nnc(-c2ccccc2)n1	CHT inh -5.4 (no result: TMEM16A act) | CHT block conf inactive | HEK293 CHT ctr inactive
CC(=O)c1ccc(OCC(=O)OCc2cc(-c3ccco3)on2)cc1	none (no result: CHT inh, CHT allo act, TMEM16A inh)
